Reference: PubChem BioAssay
Activity calls are given as the source filed them.

What was measured:
[1] = small molecules captured by biotinylated probe aFSTL3 – biochemical, small-molecule microarray, fluorescence 635/667, stem cell growth factor project, primary screen (AID 1064); conditions: higher = more signal;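 also: measures binding of the biotinylated anti-FSTL3 antibody to printed compounds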
[2] = binders from COS7 lysate, DM2A8 probe, primary screen, torsin A project, cell lysate, small-molecule microarray, fluorescence 635/667 (AID 1065); conditions: higher = more signal, COS7 lysate expressing mutant human TOR1A
[3] = small molecules captured by biotinylated probe aFGF2 – biochemical, small-molecule microarray, fluorescence 635/667, stem cell growth factor project, primary screen (AID 1067); conditions: higher = more signal;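 also: measures binding of biotinylated aFGF2 protein to printed compounds on slides; z-score merges feature fluorescence and signal-to-noise across triplicate slides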
[4] = small molecules captured by biotinylated probe aFGF10 – biochemical, small-molecule microarray, fluorescence 635/667, stem cell growth factor project, primary screen (AID 1071); conditions: higher = more signal;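 also: score merges 667 nm spot intensity and signal to noise from triplicate slides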
[5] = target: Neurogenic locus notch homolog protein 2 (Homo sapiens) (UniProt Q04721); experiment: small molecules binding Notch2 protein – biochemical, small-molecule microarray, 635 nm fluorescence, stem cell growth factors, primary screen (AID 1073); conditions: higher = more signal
[6] = target: Pro-neuregulin-1, membrane-bound isoform (Homo sapiens) (UniProt Q02297); experiment: small molecules binding neuregulin-1 protein – biochemical, small-molecule microarray, fluorescence 635/667, psychiatric disease protein project, primary screen (AID 1075); conditions: NRG1 binding, 635 nm fluorescence, higher = more signal;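 also: score combines 667 nm spot fluorescence with signal to noise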
[7] = test system: Neuregulin-1 EGF-like domain; experiment: small molecules binding NRG1 EGF domain – biochemical, small-molecule microarray, 635 nm fluorescence, primary screen (AID 1081); conditions: higher = more signal;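 also: binding of the protein to compounds printed on small-molecule microarray slides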
[8] = FRG1 expression reporter modulators in myotubes – cell-based, C2C12 myotubes, firefly/Renilla luciferase, luminescence, FRG1 inhibition for FSHD, primary screen (AID 1084); conditions: FRG1 promoter luciferase, higher = more signal, called active from +8 up or from −8 down
[9] = small molecules captured by biotinylated probe aFST – biochemical, small-molecule microarray, fluorescence 635/667, stem cell growth factor project, primary screen (AID 1086); conditions: higher = more signal;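 also: score merges 667 nm fluorescence with signal-to-noise of each printed compound spot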
[10] = binders of probe aHhip on microarray, primary screen, stem cell growth factor project, biochemical, small-molecule microarray, fluorescence 635/667 (AID 1087); conditions: higher = more signal;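 also: score merges spot fluorescence at 667nm with spot signal to noise ratio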
[11] = test system: PRMT1 (protein arginine N-methyltransferase 1); experiment: small molecules binding arginine methyltransferase PRMT1 – biochemical, small-molecule microarray, 635 nm fluorescence, primary screen (AID 1088); conditions: higher = more signal;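 also: binding of Prmt1 protein to compounds spotted on small-molecule microarray slides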
[12] = growth effects on S. cerevisiae YJM789 – YJM789 clinical isolate, OD600, 24 h, basal, primary screen (AID 1089); conditions: higher = more signal, called active from +8 up or from −8 down;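 also: growth of clinical yeast isolate S. cerevisiae YJM 789 seeded 1000 cells per well; test concentration not given here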
[13] = S. pombe growth modifiers, basal conditions – strain 972, OD600, 24 h, no modulator, primary screen (AID 1090);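 also: basal condition with compound alone and no growth modifier present; test concentration not given here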; conditions: S. pombe 972 growth, higher = more signal, called active from +8 up or from −8 down
[14] = budding yeast growth modifiers under rapamycin – strain BY4716, OD600, 96 h, primary screen (AID 1091); also: test concentration not given here; conditions: S. cerevisiae BY4716 + rapamycin, higher = more signal, called active from +8 up or from −8 down
[15] = target: Torsin-1A-interacting protein 2 (Homo sapiens) (UniProt Q8NFQ8); experiment: small molecules binding lysate-expressed LULL1 – cell lysate, human LULL1 lysate, 635/667 nm fluorescence, primary screen (AID 1092); conditions: small-molecule microarray, hLULL1 lysate binding, 635 nm fluorescence; higher = more signal;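 also: probe is lysate of COS7 cells overexpressing human LULL1; score merges per-feature 667 nm fluorescence with signal-to-noise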
[16] = optical density change of DRC41 E. coli – strain DRC41, OD650, 24 h, E. coli filamentation project, primary screen (AID 1093);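 also: MC1000 strain lacking acrAB efflux and sulA so SOS filamentation is blocked; test concentration not given here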; conditions: E. coli DRC41 growth, higher = more signal, called active from +8 up or from −8 down
[17] = probe aLefty2 binding to arrayed compounds – biochemical, biotinylated probe, 635/667 nm fluorescence, primary screen (AID 1094); conditions: small-molecule microarray, higher = more signal;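 also: score merges spot fluorescence near 667 nm with spot signal-to-noise ratio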
[18] = test system: Noggin (protein binding on small-molecule microarray); experiment: small molecules binding Noggin protein – biochemical, 635/667 nm fluorescence, primary screen (AID 1095); conditions: 635 nm fluorescence, higher = more signal;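 also: score merges 667 nm feature fluorescence with signal to noise over triplicate slides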
[19] = target: Neurogenic locus notch homolog protein 3 (Homo sapiens) (UniProt Q9UM47); experiment: small molecules binding NOTCH3 protein – biochemical, 635/667 nm fluorescence, primary screen (AID 1096); conditions: small-molecule microarray, 635 nm fluorescence, higher = more signal
[20] = probe aEGFR binding to arrayed compounds – biochemical, biotinylated probe, 635/667 nm fluorescence, primary screen (AID 1097); conditions: small-molecule microarray, higher = more signal;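 also: probe is a biotinylated anti-EGFR antibody binding compounds printed on slides; score combines fluorescence near 667 nm and signal to noise of each spot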

Torsin-1A-interacting protein 2 (Homo sapiens), sequence (Q8NFQ8 whole entry, looked up): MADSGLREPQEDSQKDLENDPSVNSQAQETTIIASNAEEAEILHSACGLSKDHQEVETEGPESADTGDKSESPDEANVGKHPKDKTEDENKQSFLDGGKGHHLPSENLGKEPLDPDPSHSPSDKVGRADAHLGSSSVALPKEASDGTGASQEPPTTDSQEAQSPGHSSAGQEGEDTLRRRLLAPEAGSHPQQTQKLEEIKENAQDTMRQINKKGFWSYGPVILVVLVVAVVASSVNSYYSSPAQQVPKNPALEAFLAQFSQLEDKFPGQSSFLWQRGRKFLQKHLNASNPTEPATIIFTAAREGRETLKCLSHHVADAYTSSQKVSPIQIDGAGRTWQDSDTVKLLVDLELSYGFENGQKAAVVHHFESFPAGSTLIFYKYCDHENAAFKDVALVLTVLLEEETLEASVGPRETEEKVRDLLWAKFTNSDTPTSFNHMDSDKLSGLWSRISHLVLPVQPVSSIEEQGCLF
Neurogenic locus notch homolog protein 3 (Homo sapiens), sequence (Q9UM47 whole entry, looked up): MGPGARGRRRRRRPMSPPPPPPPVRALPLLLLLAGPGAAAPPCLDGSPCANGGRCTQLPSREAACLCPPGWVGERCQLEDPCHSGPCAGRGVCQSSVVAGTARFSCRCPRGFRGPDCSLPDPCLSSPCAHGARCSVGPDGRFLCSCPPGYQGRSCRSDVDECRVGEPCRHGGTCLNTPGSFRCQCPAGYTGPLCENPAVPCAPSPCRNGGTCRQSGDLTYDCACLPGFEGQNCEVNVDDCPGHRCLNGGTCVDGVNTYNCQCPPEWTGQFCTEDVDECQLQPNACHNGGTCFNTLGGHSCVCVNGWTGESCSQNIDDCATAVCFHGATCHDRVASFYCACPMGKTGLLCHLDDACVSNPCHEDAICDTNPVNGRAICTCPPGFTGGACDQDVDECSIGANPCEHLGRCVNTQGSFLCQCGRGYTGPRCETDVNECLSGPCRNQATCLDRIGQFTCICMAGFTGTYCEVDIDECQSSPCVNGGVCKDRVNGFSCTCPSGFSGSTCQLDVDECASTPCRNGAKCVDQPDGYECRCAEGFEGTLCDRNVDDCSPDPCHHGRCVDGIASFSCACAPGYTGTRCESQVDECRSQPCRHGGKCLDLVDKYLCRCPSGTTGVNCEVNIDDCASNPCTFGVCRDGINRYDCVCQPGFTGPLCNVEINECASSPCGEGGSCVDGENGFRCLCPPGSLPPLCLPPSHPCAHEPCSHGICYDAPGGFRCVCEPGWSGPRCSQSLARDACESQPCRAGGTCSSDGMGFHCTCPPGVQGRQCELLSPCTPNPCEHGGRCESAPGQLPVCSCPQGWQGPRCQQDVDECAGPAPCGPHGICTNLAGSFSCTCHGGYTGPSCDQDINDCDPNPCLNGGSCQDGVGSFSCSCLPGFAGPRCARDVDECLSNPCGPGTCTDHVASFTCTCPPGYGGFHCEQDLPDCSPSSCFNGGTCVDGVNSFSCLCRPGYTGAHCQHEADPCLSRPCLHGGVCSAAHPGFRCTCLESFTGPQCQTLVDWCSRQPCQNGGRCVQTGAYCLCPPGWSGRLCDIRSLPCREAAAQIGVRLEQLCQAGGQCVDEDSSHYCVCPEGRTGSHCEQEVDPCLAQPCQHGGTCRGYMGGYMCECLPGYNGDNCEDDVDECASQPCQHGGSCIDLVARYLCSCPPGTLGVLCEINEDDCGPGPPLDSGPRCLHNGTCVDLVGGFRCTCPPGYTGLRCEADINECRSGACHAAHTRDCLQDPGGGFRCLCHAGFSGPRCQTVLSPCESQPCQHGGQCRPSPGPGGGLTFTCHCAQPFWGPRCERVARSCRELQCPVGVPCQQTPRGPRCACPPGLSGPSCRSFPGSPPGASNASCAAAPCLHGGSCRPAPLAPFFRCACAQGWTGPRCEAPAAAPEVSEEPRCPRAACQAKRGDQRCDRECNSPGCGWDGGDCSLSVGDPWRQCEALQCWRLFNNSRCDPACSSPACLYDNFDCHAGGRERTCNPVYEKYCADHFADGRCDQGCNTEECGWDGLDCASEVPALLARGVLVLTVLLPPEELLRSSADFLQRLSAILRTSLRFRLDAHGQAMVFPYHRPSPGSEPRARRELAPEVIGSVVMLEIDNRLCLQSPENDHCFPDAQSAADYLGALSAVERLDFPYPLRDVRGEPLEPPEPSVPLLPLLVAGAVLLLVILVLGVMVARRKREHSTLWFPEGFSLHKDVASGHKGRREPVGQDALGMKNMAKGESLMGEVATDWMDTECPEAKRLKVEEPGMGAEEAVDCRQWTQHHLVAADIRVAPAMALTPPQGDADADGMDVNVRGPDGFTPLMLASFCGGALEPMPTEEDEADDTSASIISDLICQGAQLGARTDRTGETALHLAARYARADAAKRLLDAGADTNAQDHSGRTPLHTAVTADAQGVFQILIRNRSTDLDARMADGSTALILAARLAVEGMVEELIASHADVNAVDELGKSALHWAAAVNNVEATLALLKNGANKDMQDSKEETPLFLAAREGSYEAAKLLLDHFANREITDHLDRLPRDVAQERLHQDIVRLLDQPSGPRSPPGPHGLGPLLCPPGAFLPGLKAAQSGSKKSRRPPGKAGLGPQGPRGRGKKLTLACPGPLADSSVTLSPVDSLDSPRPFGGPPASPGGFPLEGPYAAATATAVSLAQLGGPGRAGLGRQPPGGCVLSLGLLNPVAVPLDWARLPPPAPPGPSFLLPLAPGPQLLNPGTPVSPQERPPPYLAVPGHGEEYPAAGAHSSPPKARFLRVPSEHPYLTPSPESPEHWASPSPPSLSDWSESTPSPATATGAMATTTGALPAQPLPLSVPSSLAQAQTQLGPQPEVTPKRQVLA
Pro-neuregulin-1, membrane-bound isoform (Homo sapiens), sequence (Q02297 whole entry, looked up, the tested form may be a part, canonical isoform): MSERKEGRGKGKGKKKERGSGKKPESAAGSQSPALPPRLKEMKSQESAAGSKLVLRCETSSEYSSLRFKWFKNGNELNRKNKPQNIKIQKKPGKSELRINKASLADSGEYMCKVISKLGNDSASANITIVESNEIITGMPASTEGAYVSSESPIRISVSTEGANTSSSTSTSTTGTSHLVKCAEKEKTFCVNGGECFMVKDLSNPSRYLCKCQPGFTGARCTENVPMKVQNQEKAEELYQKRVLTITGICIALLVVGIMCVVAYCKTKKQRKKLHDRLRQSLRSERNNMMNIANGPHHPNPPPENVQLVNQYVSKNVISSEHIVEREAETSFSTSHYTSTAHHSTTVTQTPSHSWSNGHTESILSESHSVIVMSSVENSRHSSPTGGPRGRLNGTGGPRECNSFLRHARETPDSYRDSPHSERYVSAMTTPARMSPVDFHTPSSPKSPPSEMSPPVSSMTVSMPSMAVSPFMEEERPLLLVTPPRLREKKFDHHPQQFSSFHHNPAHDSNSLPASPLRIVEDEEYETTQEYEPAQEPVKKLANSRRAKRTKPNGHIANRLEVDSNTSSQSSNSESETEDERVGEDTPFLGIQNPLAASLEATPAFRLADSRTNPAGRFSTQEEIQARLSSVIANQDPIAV

Row | Structure (SMILES) | composite z-score [1] | composite z-score [2] | composite z-score [3] | composite z-score [4] | composite z-score [5] | composite z-score [6] | composite z-score [7] | z-score [8] | composite z-score [9] | composite z-score [10] | composite z-score [11] | z-score [12] | z-score [13] | z-score [14] | composite z-score [15] | z-score [16] | composite z-score [17] | composite z-score [18] | composite z-score [19] | composite z-score [20]
1 | C=CCOC(=O)[C@@H]1[C@H]2C(=O)O[C@H](c3ccccc3)[C@H](c3ccccc3)N2[C@H](c2ccc(OCCOC(=O)[C@H]3C[C@H]4C(=O)N[C@@H](CCCCNC(C)=O)C(=O)N4[C@H]3c3cccc(OCCO)c3)cc2)[C@@]12C(=O)Nc1ccc(I)cc12 | -0.0066 | 0.99 | -0.0718 | 0.404 | 0.544 | 0.851 | 1.28 | 0.49 (inactive) | 0.252 | 0.0479 | 1.54 | 1.71 (inactive) | 1.38 (inactive) | 3.9 (inactive) | 1.78 | 0.136 (inactive) | -0.195 | 1.68 | 1.12 | -0.0882
2 | O=C1O[C@@H](c2ccccc2)[C@@H](c2ccccc2)N2[C@@H](c3ccccc3OCCO)[C@]3(C(=O)Nc4ccc(C#CCCO)cc43)[C@@H](C(=O)Nc3nc4ccccc4s3)[C@H]12 | -0.0348 | 0.74 | -0.0165 | 1.07 | 1.36 | 1.5 | 1.3 | -2.4 (inactive) | 0.73 | 0.28 | 1.55 | 1.49 (inactive) | -0.487 (inactive) | 3.2 (inactive) | 2.64 | 1.59 (inactive) | 0.259 | 0.448 | 1.05 | 0.131
3 | C=CCNC(=O)[C@@H]1[C@H]2C(=O)O[C@H](c3ccccc3)[C@H](c3ccccc3)N2[C@H](c2ccc(OCCO)cc2)[C@@]12C(=O)N(C(=O)OCCOC)c1ccc(C#CC3=CCCCC3)cc12 | 0.0698 | 0.937 | 0.0524 | 0.59 | 1.35 | 1.33 | 1.17 | 0.223 (inactive) | 0.622 | 0.21 | 1.55 | 1.27 (inactive) | 1.14 (inactive) | 3.61 (inactive) | 2.83 | -0.741 (inactive) | -0.0373 | 0.978 | 1.14 | 0.0209
4 | COc1c(C)cc(-c2cc3c(c(-c4ccccc4)n2)[Si](C(C)C)(C(C)C)OC3)cc1C | -0.0563 | -0.0385 | -0.241 | -0.304 | -0.181 | -0.112 | -1.15 | -0.577 (inactive) | -0.205 | -0.0672 | -0.267 | 0.105 (inactive) | -0.747 (inactive) | -0.275 (inactive) | -0.495 | 0.346 (inactive) | 0.0008 | -0.24 | -0.263 | -0.0262
5 | CCOc1cc(C(O)C2C=CC3C(=O)N(C)C(=O)C3N2N2CCCCC2)ccc1O (stereo not given) | -0.152 | 0.38 | 0.0421 | 0.348 | 0.885 | 1.45 | 0.496 | 0.133 (inactive) | 0.707 | 0.0139 | 0.163 | 1.26 (inactive) | 0.803 (inactive) | 1.63 (inactive) | 2.56 | -0.613 (inactive) | 0.0209 | -0.185 | 0.0152 | 0.0054
6 | COc1ccc([Si](C)(C)[C@@H]2[C@@H](CCO)O[C@]3(C(=O)N(Cc4cccc(N5C(=O)c6ccccc6Oc6ccccc65)c4)c4ccccc43)[C@H]2C)cc1 | 0.393 | 0.123 | -0.134 | -0.173 | -0.571 | 0.536 | 0.602 | 0.133 (inactive) | 0.0472 | -0.134 | 1.17 | 2.79 (inactive) | -0.483 (inactive) | 36.9 (active) | 1.46 | 1.21 (inactive) | -0.0666 | -0.224 | 0.0578 | -0.281
7 | [N-]=[N+]=NCc1ccccc1C[C@@]1(C(=O)N2CCCCC2)N=C(c2ccc(OCCCO)cc2)O[C@@H]1c1ccccc1N=[N+]=[N-] | 0.167 | 0.101 | -0.204 | 0.229 | 1.49 | 1.38 | 1.05 | -3 (inactive) | 0.227 | 0.0505 | 0.422 | -0.64 (inactive) | 0.832 (inactive) | 4.02 (inactive) | 1.73 | 1.17 (inactive) | -0.0591 | 0.244 | 0.923 | 0.0923
8 | Cc1ccc(S[C@]2(C(=O)NC(C)C)CC(=O)N(C3Cc4ccccc4C3)[C@@H]2c2ccc(CO)cc2I)cc1 | 0.125 | -0.869 | -0.216 | -0.667 | -0.853 | 1.06 | 0.381 | -1.85 (inactive) | -0.654 | -0.858 | 0.871 | -0.801 (inactive) | -2.68 (inactive) | -0.0369 (inactive) | 3.32 | 0.733 (inactive) | -0.0131 | -0.0975 | -0.505 | -0.37
9 | O=C1OCCC=C[C@H]2OC34C=CCN(c5ccc(Cl)cc5)C(=O)[C@H]3N(CCCCCO)C(=O)[C@@H]4C12 (stereo not given in full) | 0.418 | 1.77 | -0.116 | -0.112 | 0.0387 | 1.48 | 1.44 | -0.997 (inactive) | -0.149 | -0.0708 | 0.536 | -0.579 (inactive) | -1.99 (inactive) | -0.54 (inactive) | 2.68 | 1.71 (inactive) | 0.0636 | -0.261 | 0.0841 | -0.0671
10 | COC(=O)[C@@]1(Cc2ccc(F)cc2)[C@H]2c3cc(C(=O)N4CCCC4)n(CCF)c3C[C@H]2CN1C(=O)c1ccccc1 | 0.999 | 1.52 | 0.856 | 1.1 | 1.55 | 1.65 | 1.29 | -0.533 (inactive) | 2.81 | 2.09 | -0.195 | -0.496 (inactive) | -0.202 (inactive) | -0.0254 (inactive) | 3.13 | 0.164 (inactive) | 1.49 | -0.258 | 1.13 | 0.879
